Results taken from PubChem BioAssay AID372 (MTDP, 2006).
The campaign covered roughly 100,000 compounds. About 770 (0.77%) were called active. For the sample, actives were picked, then their nearest neighbours and some compounds at random. Unmarked numbers belong to inactive results. Rule as the data show it: active = inhibition above about 50%; inactive = the rest.

molecular target: Gag-Pol polyprotein (Human immunodeficiency virus type 1 group M subtype B (isolate HXB2)) (UniProt P04585); assay: RNase H inhibition, HIV 1 Gag Pol polyprotein, FRET biochemical assay, screening (AID 372); conditions: HIV-1 RT RNase H, FRET RNA/DNA substrate fluorescence; at 10 µM; stronger effect = higher value

Row | SMILES | inhibition
1 | Cc1ccc(-n2nc3ccc(NC(=O)c4ccc([N+](=O)[O-])c(C)c4)cc3n2)cc1Cl | 44%
2 | COc1ccc(/C=N/Nc2ccc([N+](=O)[O-])cc2)cc1Br | 7%
3 | COc1cc(C=Nc2cccc(Cl)c2C)ccc1OC(C)=O | 11%
4 | Cc1cccc(NC(=O)/C(=C/c2ccc(Br)cc2)NC(=O)c2ccccc2)c1 | 51% (active)
5 | Cc1ccc(NCC(=O)N/N=C\c2ccccc2OCC(=O)O)cc1 | 7%
6 | Cc1onc(-c2ccccc2Cl)c1C(=O)N1CCN(c2ccc(Cl)cc2[N+](=O)[O-])CC1 | 55% (active)
7 | Oc1ccc(Nc2nc(-c3ccc(Br)cc3)cs2)cc1 | 21%
8 | O=C1NC(=Nc2cccc(O)c2)S/C1=C/C(Cl)=C/c1ccc([N+](=O)[O-])cc1 | 51% (active)
9 | COc1ccccc1OCCOc1ccc(C=NNC(=S)Nc2ccccc2)cc1OC | 5%
10 | COc1ccc(C(=O)Nc2sc3c(c2C(N)=O)CCCCCC3)cc1OC | 0%
11 | COc1cccc(C(=O)Nc2ccc(-c3cc4ccccc4oc3=O)cc2)c1 | 45%
12 | O=c1oc(/C=C\c2ccccc2)nc2ccc(Cc3ccc4nc(/C=C\c5ccccc5)oc(=O)c4c3)cc12 | 7%
13 | COc1ccc(Br)cc1/C=C1/SC(N2CCCCC2)=NC1=O | 14%
14 | CCN(CC)c1ccc(-n2c(O)c(C3=c4ccccc4=NC3=O)sc2=S)cc1 | 50% (active)
15 | COc1cc(NC(=S)NC(=O)c2ccc(C)c(C)c2)ccc1NC(=O)c1cc2ccccc2o1 | 15%
16 | Cc1cccc(CSCc2nnc(NC(=O)Nc3ccc(Cl)cc3Cl)s2)c1 | 53% (active)
17 | Cc1cccc(-c2nc3cc(NC(=O)Cc4ccc(Cl)cc4)ccc3o2)c1 | 53% (active)
18 | O=C1c2cccc3c(Cl)ccc(c23)C(=O)N1O | 15%
19 | Cc1ccc(N(CC(=O)O)S(C)(=O)=O)cc1C | 0%
20 | CC1=NN(c2ccc(S(N)(=O)=O)cc2)C(=O)/C1=C\c1ccc(-c2cc([N+](=O)[O-])ccc2C)o1 | 42%
21 | Cc1ccc(C(=O)Nc2ccc(Nc3ccccc3)cc2)cc1[N+](=O)[O-] | 15%
22 | COc1cc(/C=C2/C(=O)NC(=O)N(Cc3ccco3)C2=O)ccc1OCC(N)=O | 0%
23 | O=C(Cc1ccc(Cl)cc1)Nc1ccc2oc(-c3ccccc3Br)nc2c1 | 24%

Row | SMILES | inhibition
24 | O=C(Nc1ccc(-c2nc3ccccc3o2)cc1)c1ccc2ccccc2c1 | 43%
25 | CCc1c(C)c2ccc(OC)c(C)c2oc1=O | 8%
26 | O=C(O)CCCCCCCCCCN1C(=O)/C(=C/c2ccc(Br)cc2)SC1=S | 25%
27 | CCc1ccccc1N1C(=O)NC(=O)/C(=C\c2ccc(N3CCCCC3)o2)C1=O | 9%
28 | Cc1ccc(/C(N)=N/OC(=O)c2ccc(C)cc2Cl)cc1 | 10%
29 | COc1ccc(C(=O)NC(=S)Nc2ccc3oc(-c4ccc(OC)c(Cl)c4)nc3c2)cc1 | 20%
30 | CCc1ccc(-n2nc(C)c3c(C)cc(=O)oc32)cc1 | 7%
31 | CCOc1ccc(C(=O)NCc2ccco2)cc1Br | 5%
32 | O=C(COc1ccc(Cl)cc1)Nc1ncc(S(=O)(=O)c2ccc([N+](=O)[O-])cc2)s1 | 12%
33 | CCSc1nnc(NC(=O)COc2ccc(Cl)cc2Cl)s1 | 22%
34 | CC(=O)N1c2ccccc2NC2=C(C(=O)CC(c3ccccc3)C2)C1c1cccnc1 (centres undefined) | 7%
35 | Cc1ccccc1N1C(=O)/C(=C\c2ccco2)C(=O)N(c2ccccc2)C1=S | 49%
36 | CCN1C(=O)/C(=C\c2cc(Cl)ccc2O)SC1=S | 16%
37 | CCC(C)NC(=O)CSCc1ccccc1Cl (centres undefined) | 0%
38 | CCOc1ccc(C(=O)NCc2ccco2)cc1OCC | 50% (active)
39 | CC(C)(C)C1=CC(C(C)(C)C)=C(Cl)C(=O)C1=O | 69% (active)
40 | CCOc1ccc(N(CC(=O)NCCSCc2ccccc2)S(=O)(=O)c2ccccc2)cc1 | 10%
41 | COc1ccc(C2=C(c3ccc(OC)cc3)C3(c4ccccc4)C(=O)C2(c2ccccc2)C2C(=O)N(c4ccc(Br)cc4)C(=O)C23)cc1 (centres undefined) | 42%
42 | CCN1CCN(CC(O)COc2ccc(C(C)(C)C)cc2)CC1 (centres undefined) | 0%
43 | Cc1ccc2oc(-c3cccc(NC(=O)c4cccc([N+](=O)[O-])c4)c3)nc2c1 | 0%
44 | CCc1ccccc1NC(=O)CSCc1ccccc1Cl | 20%
45 | O=C(NC(=S)Nc1cc([N+](=O)[O-])ccc1Cl)c1cccc(Cl)c1 | 45%
46 | CCCN1CCC(NCCc2ccc(F)cc2)CC1 | 1%

Row | SMILES | inhibition
47 | COC(=O)c1c(NC(=O)Cc2ccccc2)sc(C)c1C | 24%
48 | Clc1ccc(COc2cccc(/C=N/n3cnnc3)c2)c(Cl)c1 | 50% (active)
49 | CCOc1ccc(/C=C2\SC(=S)N(Cc3ccccc3)C2=O)c(OCC)c1 | 12%
50 | COc1ccc(C(=O)NC(=S)Nc2cc(-c3nc4ccccc4s3)ccc2C)cc1 | 1%
51 | O=c1[nH]c(=S)n(-c2ccccc2)c(O)c1/C=C1\C=Nc2ccccc21 | 56% (active)
52 | CCOc1ccc2ccccc2c1/C=N/NC(=O)CN1CCOCC1 | 9%
53 | CC1=C(C(=O)OCCc2ccccc2)C(c2ccc(C)s2)NC(=O)N1 (centres undefined) | 19%
54 | CCN(CC)c1ccc(/C=C2\C(=O)N(c3nc(-c4ccc(Cl)cc4)cs3)N=C2c2ccccc2)cc1 | 8%
55 | O=C1NC(=S)N(c2cccc(Cl)c2Cl)C(=O)/C1=C/c1ccc(I)o1 | 45%
56 | CCOc1cc(C=O)cc(Cl)c1OCc1ccc([N+](=O)[O-])cc1 | 54% (active)
57 | O=C(COc1ccc(Cl)cc1Cl)n1cc([N+](=O)[O-])cn1 | 6%
58 | COc1cc(/C=C2\SC(=S)NC2=O)cc(Br)c1OC(=O)c1ccccc1 | 58% (active)
59 | O=C(/C=C/c1ccccc1Cl)c1c(-c2ccccc2)c2cc(Cl)ccc2[nH]c1=O | 35%
60 | COc1cc(OC)c(/C=C2\C(=O)NC(=S)N(c3cccc(Cl)c3)C2=O)cc1Br | 9%
61 | Cc1ccc(C(=O)Nc2cc(-c3nc4ccccc4s3)ccc2Cl)cc1[N+](=O)[O-] | 39%
62 | COc1cccc2cc(C(C)=O)c(=O)oc12 | 3%
63 | Cc1csc(N/N=C/c2cccc(OCc3ccccc3)c2)n1 | 19%
64 | Cc1ccc2cccc(OS(=O)(=O)c3ccccc3C)c2n1 | 58% (active)
65 | Cc1ccc2nc(-c3ccc(C)c(NC(=O)c4ccc5ccccc5c4)c3)oc2c1 | 19%
66 | CC(=O)N(C1=C(Cl)C(=O)c2ccccc2C1=O)c1ccc(Br)cc1 | 69% (active)
67 | C=CCc1cccc2cc(C(=O)Nc3ccc(Cl)c(Cl)c3)c(=O)oc12 | 62% (active)
68 | CCOC(=O)C1=C(C)NC2=C(C(=O)CC(c3ccccc3)C2)C1c1cccc([N+](=O)[O-])c1 (centres undefined) | 15%
69 | COc1cc(/C=N/N2C(=O)C3C4C=CC(CC4)C3C2=O)cc(I)c1O (centres undefined) | 0%
